Measurements published in PubChem BioAssay (NCI).
About 83,000 compounds went through this panel and 20% of them were active in at least one assay; those are over-represented in the sample as a whole.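 A percent growth of 40 corresponds to 60% growth inhibition; 0 means no net growth; -100 means all cells died. Active threshold: below 10.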 Activity calls are given as the source filed them.

Each compound was assayed on UACC-62 melanoma (assay: NCI-60 one-dose screen, 48 h (100 = growth as untreated, 0 = no growth, -100 = all killed)). Details: 10 µM unless noted.

| SMILES | growth |
| --- | --- |
| COC(=O)c1c2c(c(C)[n+]([O-])c1C)C(=O)C(NCc1ccccc1)=CC2=O | -16.6% (active) |
| Oc1nc(NCc2ccccc2)sc1/C=C1\C=Nc2ncccc21 | 69.7% (inactive) |
| C=C1C(=O)O[C@H]2[C@H]1CC/C(COC(=O)/C=C\C(=O)NCc1ccc(Cn3c(=O)sn(CCCCl)c3=O)cc1)=C\CC[C@@]1(C)O[C@@H]21 | 65.1% (inactive) |

These compounds were tested on LOX IMVI melanoma in the same assay as above. Details: 10 µM unless noted.

| SMILES | growth |
| --- | --- |
| CCOC(=O)c1c(NC(=O)c2ccccc2)sc2c3c(ccc12)OCN(C)C3 | -90.8% (active) |
| COc1ccc(NC(=O)c2ccc(Nc3ncnc4c3cnn4-c3cccc(F)c3)cc2)cc1 | 96% (inactive) |
| COC(=O)c1c(C)nc(C)c2c1C(=O)C=C(NCc1ccccc1)C2=O | 61.7% (inactive) |
| CS(=O)(=O)Nc1cc(-c2ccc3ncnc(Nc4ccc5c(cnn5Cc5ccncc5)c4)c3c2)cnc1Cl | 22% (inactive) |
| S=c1ccnc[nH]1 | 96.5% (inactive) |
| Cc1ccc(S(=O)(=O)c2nc(-c3ccccc3)oc2SCC(N)=O)cc1 | 96% (inactive) |
| CN(C)Cc1ccc(NC(=O)c2cncc(C#Cc3cnc(N)c4ncccc34)c2)cc1C(F)(F)F | -79.9% (active) |
| COc1cc(/C=C/c2cn[nH]c2-c2ccc(C)cc2)cc(OC)c1OC | 40.6% (inactive) |
| CCOC(=O)C(CCN(C)C)c1ccccc1 (configuration not stated) | 98.3% (inactive) |
| O=C(/C=C/c1ccccc1)N(C1CCCCC1)C1CCCCC1 | 92.3% (inactive) |
| CC1(C)CC[C@]23CC[C@]4(C)[C@H](CC[C@@H]5[C@@]6(C)CCNCC(C)(C)[C@@H]6CC[C@]54C)[C@H]2[C@H]1OC3 | 83.8% (inactive) |
| Cc1nc2sc(C(=O)Nc3cccc4ccccc34)c(N)c2cc1C(=O)c1ccccc1 | 41.8% (inactive) |
| Cc1ccc(O)c(NC(=O)c2cccc(Nc3ccnc(C(F)(F)F)c3)c2)c1 | 66.9% (inactive) |
| N#CSc1c[nH]c2ccc(/C=C/C(=O)/C=C(O)/C=C/c3ccc4[nH]cc(SC#N)c4c3)cc12 | -75.8% (active) |
| COC(=O)/C(CCC=C(C)C)=C1\[C@@H](OC(C)=O)C[C@@]2(C)[C@H]1C/C(=N/O)[C@H]1[C@@]3(C)CC/C(=N\O)[C@@H](C)[C@@H]3CC[C@@]12C | 78.1% (inactive) |
| Nc1cccc(-c2ccc(COc3ccc(CC4SC(=O)NC4=O)cc3)cc2)c1 (configuration not stated) | 57.5% (inactive) |
| CCOC(=O)c1cnn(CC(C)O)c1NC(=O)NCc1cccc(F)c1 (configuration not stated) | 97.1% (inactive) |
| O=S(Nc1ccccc1)c1ccc(Cl)cc1 (configuration not stated) | 100% (inactive) |
| CCOC(=O)C1=C(CC(O)c2ccc(OC)cc2OC)NC(=O)NC1c1ccccc1 (configuration not stated) | 94.5% (inactive) |
| CCn1cc(C(=O)O)c(=O)c2cc(F)c(N3CCN(CC(=O)Nc4ccccc4)C(C)C3)c(F)c21 (configuration not stated) | 88.5% (inactive) |

| SMILES | growth |
| --- | --- |
| CCN(CC)c1ccc(-c2cc(-c3cc(OC)c(OC)c(OC)c3)nc(N3CCC(O)CC3)c2C#N)cc1 | -27.8% (active) |
| C=C(C)[C@@H]1CC[C@]2(C)[C@H](C=CC3=C4C[C@@](C)(CO)CC[C@]4(C)CC[C@]32C)[C@@]1(C)CCCN | -100% (active) |
| CS(=O)/C(C#N)=C\C=C\c1cccc(Cl)c1 (configuration not stated) | -53.2% (active) |
| CC1=C(Cl)C(=O)c2cc(C)ccc2C1=O | 100% (inactive) |
| N#Cc1ccc(O)c(C2=NCC(c3ccc(-c4ccccc4)cc3)O2)c1 (configuration not stated) | 11.8% (inactive) |
| CC[C@H](Nc1nc(N)nc(C)c1C#N)c1nc2cccc(CN(C)c3ncc(C(=O)NO)cn3)c2c(=O)n1-c1ccccc1 | -86.6% (active) |
| Cc1nc2ccccc2c(/C=C/c2ccc(F)cc2)c1C(=O)/C=C/c1ccccc1 | -82.5% (active) |
| O=C(CN1C(=O)S/C(=C\C(Cl)=C\c2ccccc2)C1=O)NC1CCS(=O)(=O)C1 (configuration not stated) | 14.2% (inactive) |
| Nc1[nH]nc2nc(-c3ccccc3)n3c4ccccc4nc3c12 | 99.7% (inactive) |
| CC(C)(C)OC(=O)CN1CCc2c(sc3ncnc(N4CCN(c5ccc(F)cc5)CC4)c23)C1 | 96.7% (inactive) |
| N#Cc1nn(-c2cc(=O)[nH]c3ccc(Br)cc23)c(N)c1C#N | 102% (inactive) |
| O=c1oc2ccccc2cc1-c1nn(-c2ccccc2)cc1-c1nn[nH]n1 | 89% (inactive) |
| COc1ccc(/C=N/NC(=O)Cn2c(-c3ccc(S(C)(=O)=O)cc3)nc3ccccc32)cc1 | 114% (inactive) |
| CC(C)n1c2ccc(Br)cc2c2c3c(c4c5ccccc5ccc4c21)C(=O)NC3=O | 106% (inactive) |
| CCOC(=O)C1=C(c2ccccc2)N=C2N(c3ccccc3)N=C(C(C)=O)N2C1c1ccc(F)cc1 (configuration not stated) | 102% (inactive) |
| COC1C(O)CC(OC2CC(OC3CC(O[C@@H]4C(=O)c5c(cc6cc(OC7CC(OC8CC(O)C(O)C(C)O8)C(O)C(C)O7)c(C)c(O)c6c5O)CC4[C@H](OC)[C@@H](O)C(C)=O)OC(C)C3O)OC(C)C2O)OC1C (some centres not stated) | -25.2% (active) |
| COC(=O)c1c2c(c(C)[n+]([O-])c1C)C(=O)C(NCc1ccccc1)=CC2=O | 8.65% (active) |
| Oc1nc(NCc2ccccc2)sc1/C=C1\C=Nc2ncccc21 | 52.1% (inactive) |
| C=C1C(=O)O[C@H]2[C@H]1CC/C(COC(=O)/C=C\C(=O)NCc1ccc(Cn3c(=O)sn(CCCCl)c3=O)cc1)=C\CC[C@@]1(C)O[C@@H]21 | 64.2% (inactive) |
